Here are results for five compounds from PubChem BioAssay.

Activity calls are given as the source filed them. Unless noted, how the calls were made is not given here.

A short description of experiment [1]: anti-His antibody binders, primary screen, artefact control for SMM control protein annotation, biochemical, small-molecule microarray, 635 nm fluorescence (AID 1128).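 Further: score merges feature fluorescence with signal-to-noise for each printed compound spot.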 The settings on record: anti-His Alexa647 antibody binding, higher = more signal.
Experiment [2] relates to Human papillomavirus type 1a E7 protein (residues 1-88). Briefly: HPV1a E7 small-molecule binders, primary screen, biochemical, small-molecule microarray, residues 1-88, 635 nm (AID 1129). The settings on record: small-molecule microarray binding, fluorescence 635 nm; higher = more signal.
In experiment [3] the target is Focal adhesion kinase 1 (Homo sapiens) (UniProt Q05397). In words: small-molecule microarray binders of FAK, primary screen, biochemical, 635/667 nm fluorescence, BSA, DTT (AID 1130).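 Further: composite of spot emission at 667 nm and signal to noise over triplicate slides.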 The settings on record: PTK2 binding, 635 nm fluorescence, higher = more signal.
The subject of experiment [4] is Fibrinogen (Alexa647-labelled). Briefly: fibrinogen binders on compound microarrays, profiling panel, artefact control for SMM control-protein annotation, biochemical, small-molecule microarray, 635/667 nm fluorescence (AID 1131).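 Further: z-score merges 667 nm fluorescence with per-spot signal-to-noise over triplicate slides.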 The settings on record: fibrinogen-A647 binding fluorescence, higher = more signal.
Experiment [5] has as its target Follistatin (Homo sapiens) (UniProt P19883). Briefly: follistatin binders on small-molecule microarrays, primary screen, biochemical, small-molecule microarray, 635/667 nm fluorescence (AID 1132). The settings on record: FST binding, 635 nm fluorescence, higher = more signal.
For experiment [6], the target named is Fibroblast growth factor 2 (Homo sapiens) (UniProt P09038). In words: FGF2 binders on small-molecule microarrays, primary screen, biochemical, small-molecule microarray, 635/667 nm fluorescence (AID 1133). The settings on record: small-molecule microarray binding, FGF2, fluorescence 635/667; higher = more signal.
A short description of experiment [7]: mitochondrial membrane potential change in A549 cells, profiling panel, cell-based, JC-1 fluorescence, basal, 24 h, 100 nL (AID 1138).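 Further: A549 lung adenocarcinoma cells under basal conditions with no added stimulus; test concentration not given here.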 The settings on record: higher = more signal.
Another experiment has as its system Lefty1. Briefly: Lefty1 binders on small-molecule microarrays, primary screen, biochemical, small-molecule microarray, 635/667 nm fluorescence (AID 1139). The settings on record: small-molecule microarray binding, fluorescence 635/667; higher = more signal.
The subject of experiment [8] is wheat germ agglutinin (Triticum aestivum), Alexa647-labelled. Briefly: wheat germ agglutinin binders on compound microarrays, profiling panel, artefact control for SMM control-protein annotation, biochemical, small-molecule microarray, 635/667 nm fluorescence (AID 1140).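 Further: score merges 667 nm feature emission with signal to noise over triplicate slides.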 The settings on record: WGA-A647 binding, 635 nm fluorescence, higher = more signal.
Experiment [9] addresses Luciferin 4-monooxygenase (Photinus pyralis) (UniProt P08659). In words: firefly luciferase enzyme inhibitors, primary screen, biochemical, luminescence, purified enzyme, 2006 set (AID 1141).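 Further: cell-free assay with purified firefly luciferase at 100 ng per well in PBS; test concentration not given here.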 The settings on record: SteadyGlo luminescence, 30 min, higher = more signal, called active from +8 up or from −8 down.
The subject of experiment [10] is Wnt5a (protein binding on small-molecule microarray). Briefly: Wnt5a binders on small-molecule microarray, primary screen, biophysical, 635/667 nm fluorescence (AID 1142).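 Further: fluorescence read at 667 nm with signal to noise per printed feature.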 The settings on record: 635 nm fluorescence, higher = more signal.
Experiment [11] is described as follows: cell viability in Huh7 cells, primary screen, cytotoxicity control for HCV replication inhibitor project, CellTiter-Glo luminescence, basal, 48 h (AID 1143).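 Further: Huh7 hepatoma cells carrying a hepatitis C replication reporter with no stimulus; test concentration not given here.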 The settings on record: Huh7 HCV replicon, higher = more signal, called active from +8 up or from −8 down. Background: ATP-based viability assays read luminescence as a measure of living cells.
Experiment [12] in a line: P. aeruginosa biofilm formation inhibitors, primary screen, PAO1 strain, BacTiter-Glo luminescence, LB-PBS (AID 1144). The settings on record: 12 h, higher = more signal.
A short description of experiment [13]: CREB reporter modulators without forskolin, primary screen, cell-based, PC12, CRE-LacZ reporter, unstimulated (AID 1145). The settings on record: no forskolin, luminescence, 4.5 h, higher = more signal, called active from +8 up or from −8 down.
Experiment [14] can be described thus: CREB reporter modulators under forskolin, primary screen, cell-based, PC12, CRE-LacZ reporter, forskolin-stimulated (AID 1146).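 Further: PC12 cells with 6xCRE LacZ reporter stimulated by forskolin 10 µM; beta-galactosidase reporter signal reflecting CREB driven transcription.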 The settings on record: luminescence, 4.5 h, higher = more signal, called active from +8 up or from −8 down.
Experiment [15] concerns the target Streptavidin (Streptomyces avidinii) (UniProt P22629). Briefly: streptavidin binders on small-molecule microarray, primary screen, artefact control for SMM compound annotation, biophysical, 635/667 nm fluorescence (AID 1147).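 Further: signal reflects streptavidin binding to arrayed compounds as a control protein.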 The settings on record: streptavidin binding, higher = more signal.
The nature of experiment [16]: small-molecule binders of probe aInhba, primary screen, biochemical, small-molecule microarray, 635/667 nm fluorescence (AID 1148).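 Further: score merges 667nm spot fluorescence with signal-to-noise for antibody binding to printed compounds.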 The settings on record: higher = more signal.
The target of experiment [17] is Torsin-1A (Homo sapiens) (UniProt O14656). In words: torsin A binders from cell lysate, primary screen, small-molecule microarray, wild-type, 635/667 nm (AID 1149). The settings on record: COS7 hTOR1A-WT lysate, 635 nm fluorescence, higher = more signal.
The target is the same in experiment [18]. In words: small-molecule binders of mutant TOR1A in lysate, primary screen, cell lysate, small-molecule microarray, COS7 lysate, 635/667 nm fluorescence (AID 1150).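 Further: score pools 667 nm emission and signal to noise measuring lysate protein binding.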 The settings on record: COS7 hTOR1A mutant lysate, 635 nm fluorescence, higher = more signal.
Experiment [19] relates to Sonic hedgehog protein (Shh). Briefly: small-molecule binders of Shh protein, primary screen, biochemical, small-molecule microarray, 635/667 nm fluorescence (AID 1151).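 Further: Shh protein binding to compounds spotted on small-molecule microarray slides; score combines spot fluorescence intensity with signal-to-noise across triplicate slides.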 The settings on record: small-molecule microarray binding, 635 nm fluorescence; higher = more signal.

Chain of Fibroblast growth factor 2 (Homo sapiens) (P09038 whole entry, looked up): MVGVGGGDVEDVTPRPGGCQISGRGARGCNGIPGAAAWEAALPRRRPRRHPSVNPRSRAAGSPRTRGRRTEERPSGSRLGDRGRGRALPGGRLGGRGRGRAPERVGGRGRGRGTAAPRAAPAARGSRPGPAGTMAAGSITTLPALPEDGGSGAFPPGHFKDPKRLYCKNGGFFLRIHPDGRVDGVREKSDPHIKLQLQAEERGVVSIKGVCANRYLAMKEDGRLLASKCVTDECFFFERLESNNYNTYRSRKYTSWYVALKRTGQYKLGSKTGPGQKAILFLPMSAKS
Chain of Focal adhesion kinase 1 (Homo sapiens) (Q05397 whole entry, looked up): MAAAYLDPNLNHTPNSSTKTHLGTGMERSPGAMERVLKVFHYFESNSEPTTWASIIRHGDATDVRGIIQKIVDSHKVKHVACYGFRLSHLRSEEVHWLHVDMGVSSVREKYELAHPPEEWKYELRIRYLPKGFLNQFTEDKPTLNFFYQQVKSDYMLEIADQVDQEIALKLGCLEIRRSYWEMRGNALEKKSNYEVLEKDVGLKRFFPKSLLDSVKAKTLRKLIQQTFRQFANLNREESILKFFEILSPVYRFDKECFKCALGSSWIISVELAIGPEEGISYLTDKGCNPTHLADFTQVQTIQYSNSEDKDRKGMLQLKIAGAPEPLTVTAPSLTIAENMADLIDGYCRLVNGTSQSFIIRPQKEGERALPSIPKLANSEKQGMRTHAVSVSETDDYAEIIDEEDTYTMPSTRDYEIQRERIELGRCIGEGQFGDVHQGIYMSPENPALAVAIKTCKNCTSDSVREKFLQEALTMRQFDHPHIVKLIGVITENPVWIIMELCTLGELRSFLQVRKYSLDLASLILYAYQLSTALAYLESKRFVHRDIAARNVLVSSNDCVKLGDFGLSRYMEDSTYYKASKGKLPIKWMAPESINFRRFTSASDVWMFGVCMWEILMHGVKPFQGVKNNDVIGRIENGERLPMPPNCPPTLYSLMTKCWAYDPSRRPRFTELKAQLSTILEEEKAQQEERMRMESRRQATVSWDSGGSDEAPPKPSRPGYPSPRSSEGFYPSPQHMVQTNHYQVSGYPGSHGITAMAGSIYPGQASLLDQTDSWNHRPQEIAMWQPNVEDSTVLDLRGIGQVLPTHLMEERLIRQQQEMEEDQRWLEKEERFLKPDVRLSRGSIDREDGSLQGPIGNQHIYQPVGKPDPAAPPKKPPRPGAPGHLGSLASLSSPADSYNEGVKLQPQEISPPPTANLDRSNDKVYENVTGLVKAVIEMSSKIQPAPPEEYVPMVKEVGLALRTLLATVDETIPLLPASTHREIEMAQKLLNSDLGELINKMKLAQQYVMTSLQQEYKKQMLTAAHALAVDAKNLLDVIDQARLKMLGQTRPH
Chain of Streptavidin (Streptomyces avidinii) (P22629 whole entry, looked up): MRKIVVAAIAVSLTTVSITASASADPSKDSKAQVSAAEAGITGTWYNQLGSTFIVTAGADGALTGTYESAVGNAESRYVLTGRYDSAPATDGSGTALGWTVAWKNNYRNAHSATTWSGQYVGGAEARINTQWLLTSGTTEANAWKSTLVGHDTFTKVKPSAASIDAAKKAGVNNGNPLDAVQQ
Chain of Torsin-1A (Homo sapiens) (O14656 whole entry, looked up): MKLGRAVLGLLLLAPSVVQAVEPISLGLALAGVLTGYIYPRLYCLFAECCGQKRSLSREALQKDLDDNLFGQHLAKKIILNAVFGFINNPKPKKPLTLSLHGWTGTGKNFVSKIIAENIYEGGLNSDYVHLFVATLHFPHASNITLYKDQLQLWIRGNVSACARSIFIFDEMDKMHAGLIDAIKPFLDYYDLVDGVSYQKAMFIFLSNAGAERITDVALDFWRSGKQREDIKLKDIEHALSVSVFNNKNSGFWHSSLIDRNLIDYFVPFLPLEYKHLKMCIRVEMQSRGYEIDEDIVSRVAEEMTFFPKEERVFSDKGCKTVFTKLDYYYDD
Chain of Luciferin 4-monooxygenase (Photinus pyralis) (P08659 whole entry, looked up): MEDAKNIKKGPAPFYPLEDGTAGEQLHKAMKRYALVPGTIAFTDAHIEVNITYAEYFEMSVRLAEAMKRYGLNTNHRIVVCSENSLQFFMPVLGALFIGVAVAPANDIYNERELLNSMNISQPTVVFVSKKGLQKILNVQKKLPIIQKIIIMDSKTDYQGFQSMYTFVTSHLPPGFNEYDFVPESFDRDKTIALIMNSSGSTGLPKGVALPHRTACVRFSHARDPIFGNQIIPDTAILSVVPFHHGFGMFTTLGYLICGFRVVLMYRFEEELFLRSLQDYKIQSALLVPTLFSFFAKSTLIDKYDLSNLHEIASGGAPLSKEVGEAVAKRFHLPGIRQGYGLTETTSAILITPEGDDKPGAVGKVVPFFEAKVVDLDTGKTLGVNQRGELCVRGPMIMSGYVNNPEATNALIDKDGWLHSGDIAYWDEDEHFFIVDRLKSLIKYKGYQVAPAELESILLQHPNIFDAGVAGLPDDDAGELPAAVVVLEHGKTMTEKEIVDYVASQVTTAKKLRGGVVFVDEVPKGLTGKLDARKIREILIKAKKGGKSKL
Chain of Follistatin (Homo sapiens) (P19883 whole entry, looked up): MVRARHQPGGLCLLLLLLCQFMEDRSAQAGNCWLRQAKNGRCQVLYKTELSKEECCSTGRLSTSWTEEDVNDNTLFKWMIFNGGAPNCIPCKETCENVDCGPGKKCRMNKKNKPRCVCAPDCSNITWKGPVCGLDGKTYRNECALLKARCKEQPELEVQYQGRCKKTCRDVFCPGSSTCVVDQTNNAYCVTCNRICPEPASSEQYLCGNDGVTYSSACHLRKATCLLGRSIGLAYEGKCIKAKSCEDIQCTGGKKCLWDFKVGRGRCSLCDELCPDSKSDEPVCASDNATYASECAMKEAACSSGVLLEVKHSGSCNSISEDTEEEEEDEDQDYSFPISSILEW

On to `COc1ccc([C@H]2C[C@H]3C(Br)=C[C@@]2(CO)C(=O)[C@]32CO2)cc1`, for which the composite z-score in experiment [1] is -0.436; in experiment [2], -0.99; in [3], 0.125; in experiment [4], 0.281; in experiment [5], -0.0737; in [6], -0.441. Further, the composite z-score in the experiment on Lefty1 was -0.271; in experiment [8], 0.138; in [10] it was 0.0718; in [15], -0.264; in experiment [16], -0.0245; with Torsin-1A (Homo sapiens) [17] it was -0.361. The composite z-score in the experiment with Torsin-1A (Homo sapiens) [18] is -0.83; in [19], -0.134. Besides, the z-score is -0.592 in experiment [7]; 0.601 (inactive) in experiment [9]; 0.187 (inactive) in experiment [11]; -0.23 (inactive) in [12]; 0.309 (inactive) in [13]; 1.6 (inactive) in [14].
With `COc1cc(OC)c(C(O)C2C=CC3C(=O)NC(=O)C3N2Nc2ccccn2)cc1Br` (stereo not given), the composite z-score in experiment [1] was determined as 2.02; in experiment [2] it was 0.683; in experiment [3], 0.124; in [4], 0.368; in [5], 0.573; in [6], 0.562. Further, the composite z-score in the experiment with Lefty1 was 0.483; in experiment [8] it was 0.0687; in experiment [10] it was 0.364; in experiment [15] it was -0.118; in experiment [16], -0.0791; with Torsin-1A (Homo sapiens) [17], -0.105. Moreover, the composite z-score with Torsin-1A (Homo sapiens) [18] was found to be 0.197; in experiment [19], 0.754. Further, the z-score was 0.0938 in experiment [7]; -1.36 (inactive) in [9]; 0.996 (inactive) in experiment [11]; -0.874 (inactive) in experiment [12]; -0.326 (inactive) in experiment [13]; -0.527 (inactive) in experiment [14].
On to `O=C(CS)NCCCCCNC(=O)[C@H]1C[C@H]2C(=O)NCC(=O)N2[C@H]1c1cccc(OCCO)c1`, for which the composite z-score in [1] is -0.0298; in experiment [2], -0.864; in [3] it was 0.319; in experiment [4], 0.0186; in [5] it was 0.952; in experiment [6] it was 0.399. The composite z-score with Lefty1 is -0.0561; in [8], -0.347; in experiment [10] it was -0.341; in [15] it was -1.05; in [16], -0.217; in the experiment with Torsin-1A (Homo sapiens) [17] it was -0.181. The composite z-score is -0.0418 with Torsin-1A (Homo sapiens) [18] and 0.27 in experiment [19]. For the same compound, the z-score was -0.0613 in experiment [7]; 0.76 (inactive) in experiment [9]; -0.466 (inactive) in experiment [11]; -0.218 (inactive) in experiment [12]; -1.48 (inactive) in experiment [13]; 0.0277 (inactive) in experiment [14].
With `O=C(O)[C@@]1(CCS(=O)(=O)c2ccccc2)N=C(c2ccc(OCCCO)cc2)O[C@H]1c1ccccc1`, the composite z-score is 2.65 in experiment [1]; 0.23 in experiment [2]; 0.264 in [3]; 0.993 in experiment [4]; 0.265 in experiment [5]; -0.761 in [6]. The composite z-score was -0.387 in the experiment on Lefty1; 0.763 in experiment [8]; -0.111 in experiment [10]; 1.34 in experiment [15]; 0.102 in experiment [16]; 1.43 in the experiment with Torsin-1A (Homo sapiens) [17]. Also, the composite z-score is 1.79 with Torsin-1A (Homo sapiens) [18] and -0.338 in experiment [19]. For the same compound, the z-score in [7] is 0.175; in [9] it was -1.56 (inactive); in experiment [11], -0.798 (inactive); in experiment [12] it was 0.0288 (inactive); in experiment [13] it was -0.23 (inactive); in [14], -0.324 (inactive).
For the compound `CCCCCCCCCCC(O)C1C=CC2C(=O)NC(=O)C2N1Nc1ccc(Cl)cc1Cl` (stereo not given), the composite z-score in [1] was 0.997; in experiment [2], 0.186; in experiment [3] it was 0.459; in experiment [4], 0.331; in experiment [5] it was -0.184; in experiment [6] it was -0.942. For the same compound, the composite z-score is -1.14 in the experiment on Lefty1; 0.117 in experiment [8]; 0.333 in [10]; -0.261 in experiment [15]; -0.0131 in [16]; -1.76 with Torsin-1A (Homo sapiens) [17]. In addition, the composite z-score with Torsin-1A (Homo sapiens) [18] was 0.0193; in experiment [19] it was -0.349. For the same compound, the z-score in experiment [7] is -0.863; in experiment [9], -0.836 (inactive); in experiment [11] it was -1.95 (inactive); in experiment [12], -0.0821 (inactive); in [13], -0.136 (inactive); in experiment [14], -0.407 (inactive).
